Most compounds without a hit are left out; they make up all but 27% or so of the library.
CYP2C19 inh – blockers of cytochrome P450 2C19 activity – biochemical, luminescence, ADME assay, primary screen; CYP2C19 Supersomes, luciferin-H EGE luminescence, 30 min; inhibition, % at 5 µM; 96,000 compounds, 21% hits; AID 778, 2007;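 active = CYP2C19 inhibition above a set limit at 5 µM in the primary screen, cut at about 50% in these data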;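 note: plate controls were negative control wells for no effect and 2.5 mM tranylcypromine positive control for full effect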
Target sequence (P33261 whole entry, looked up): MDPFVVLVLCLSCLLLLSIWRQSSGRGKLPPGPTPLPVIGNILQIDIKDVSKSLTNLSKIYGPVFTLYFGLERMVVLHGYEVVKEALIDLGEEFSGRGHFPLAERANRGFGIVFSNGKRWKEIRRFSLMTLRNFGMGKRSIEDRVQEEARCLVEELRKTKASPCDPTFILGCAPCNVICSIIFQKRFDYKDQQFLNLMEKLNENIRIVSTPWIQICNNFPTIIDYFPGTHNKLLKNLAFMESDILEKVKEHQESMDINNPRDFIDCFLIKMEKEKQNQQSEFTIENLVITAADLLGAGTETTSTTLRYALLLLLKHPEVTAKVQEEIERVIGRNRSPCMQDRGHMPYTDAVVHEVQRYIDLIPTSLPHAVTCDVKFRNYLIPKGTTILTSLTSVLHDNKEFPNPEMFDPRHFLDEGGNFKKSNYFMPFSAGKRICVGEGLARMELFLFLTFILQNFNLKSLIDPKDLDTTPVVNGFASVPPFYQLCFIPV
Cav32 inh – Cav3.2 calcium influx blockers – cell-based, Fluo-4 calcium fluorescence, FDSS, MLSMR library, primary screen | Voltage-dependent T-type calcium channel subunit alpha-1H (Homo sapiens), O95180 | Cav3.2-expressing cells; active compounds read low | 100,000 compounds, 4% hits | B-score at 10 µM | AID 449739, 2010;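 active = single-dose well whose peak fluorescence ratio is a statistical outlier from its plate by either plate-standardised score or position-corrected B-score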
CYP2C9 inhib – blockers of cytochrome P450 2C9 activity – biochemical, luminescence, ADME assay, primary screen; P11712; CYP2C9 Supersomes, luciferin-H conversion; inhibition, % at 5 µM; 96,000 compounds, 20% hits; AID 777, 2007;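 active = blocking of liver enzyme CYP2C9 beyond about 50% at 5 µM, limit read from the data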
CYP2C19 act – human CYP2C19 activators, primary screen, biochemical, luminescence. activation factor at 5 µM. recombinant CYP2C19, luciferin-H EGE luminescence; active compounds read high; 0 = fully inhibited enzyme, 1 = untreated enzyme. AID 1025, 2008. 96,000 tested, under 10 active. Cytochrome P450 2C19 (Homo sapiens), P33261;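 active = activation factor of at least 2 at 5 µM in the primary screen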;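 note: 0 = wells with 2.5 mM tranylcypromine and 1 = vehicle-only wells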
CYP2C9 act – human CYP2C9 activators, primary screen, biochemical, luminescence | activation factor at 5 µM | 96,000 compounds, 1.4% hits | recombinant CYP2C9, luciferin-H conversion; active compounds read high; factor 1 = untreated enzyme, 0 = blocked;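 active = activation factor of 2 or more for CYP2C9 at a 5 µM dose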;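 note: 0 = sulfaphenazole-blocked wells and 1 = vehicle-only wells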
Active calls of the source: *; . = no result given.

SMILES	CYP2C19 inh	Cav32 inh	CYP2C9 inhib	CYP2C19 act	CYP2C9 act
CCC(CO)NCCNC(CC)CO (configuration not stated)	-10	.	-10	1.1	1.1
Cc1ccccc1NC(=O)Cn1nnc2c(cnn2-c2ccc(F)cc2)c1=O	7	.	4	0.9	1
Cc1cc(NC(=O)CCNS(=O)(=O)c2cc(Br)cnc2N)ccc1Br	30	-5*	41	0.7	0.6
COc1cc(NC(=O)c2ccccc2Cl)c(OC)cc1NC(=O)CN1CCOCC1	13	0.89	45	0.9	0.6
CCOC(=O)c1c(NC(=O)CSc2nnc(-c3ccco3)o2)sc(C(C)=O)c1C	14	.	70*	0.9	0.3
Cc1csc(N2CCCC2c2nc3cc(C(F)(F)F)ccc3n2CCOCCO)n1 (configuration not stated)	.	0.43	.	.	.
O=C(Nc1ccccc1C(=O)N1CCOCC1)c1cccc(S(=O)(=O)N2CCCC2)c1	-9	1.4	3	1.1	1
COc1ccccc1NC(=O)C(=O)N1N=C(C(C)C)CC1(O)C(F)(F)F (configuration not stated)	12	-0.96	-6	0.9	1.1
Cc1ccc(N(C(=O)c2ccc3c(c2)OCO3)C2C=CS(=O)(=O)C2)cc1 (configuration not stated)	44	-0.42	22	0.6	0.8
Cc1ccc2cc(CN(Cc3ccc4c(c3)OCO4)Cc3nnnn3Cc3ccco3)c(=O)[nH]c2c1	80*	-6.7*	84*	0.2	0.2
O=C(c1ccccc1Cl)N1N=C(c2ccc(Br)cc2)CC1c1nc2ccccc2[nH]1 (configuration not stated)	50*	-3.6	67*	0.5	0.3
COc1ccc(NC(=O)c2cc(-c3cc(C)cc(C)c3O)n[nH]2)cc1Cl	39	-0.77	10	0.6	0.9
CCCCN(CCCC)S(=O)(=O)c1ccc2oc(C(=O)N3CCOCC3)c(C)c2c1	21	-4.7*	49	0.8	0.5
O=C(CCN1C(=O)COc2ccccc21)NCCN1CCN(c2ccccc2F)CC1	0	0.63	-11	1	1.1
Cc1ccc(C(=O)Nc2ccc(S(=O)(=O)N3CCN(C)CC3)cc2)o1	4	0.51	30	1	0.7
Cc1oc(-c2ccccc2)nc1C(=O)OCC(=O)NC(=O)NCC(C)C	25	-0.38	51*	0.8	0.5
O=C(NCCCO)c1nnc(Cc2c(F)cccc2Cl)o1	-18	0.054	5	1.2	0.9
CCOc1ccc(/C=N/NC(=O)c2ccc(Cn3cc([N+](=O)[O-])cn3)o2)cc1	6	-0.29	59*	0.9	0.4
O=C(NC(=O)N1CCN(c2ccccc2F)CC1)c1ccccc1	60*	0.73	35	0.4	0.6
COC(=O)c1cc(C(=O)OC)cc(S(=O)(=O)Nc2ccc(Cl)c(N)c2)c1	94*	1.3	2	0.1	1
CN(C)C(=O)C1OC(C)(C)OC1C(=O)N(C)C (configuration not stated)	-4	-0.039	2	1	1
CN(c1ccccc1C(=O)Nc1ccc2c(c1)OCCO2)S(C)(=O)=O	.	0.023	.	.	.
Nc1nc(N)nc(-c2ccccc2O)n1	0	-0.09	5	1	1
Cc1ccc(NC(=O)CCc2c(C)nc3ncnn3c2C)cc1	-9	0.17	-16	1.1	1.2
O=C(Nc1nccs1)C(NS(=O)(=O)c1ccc(Br)s1)c1ccccc1 (configuration not stated)	38	-5.8*	62*	0.6	0.4
Cc1ccc(C2(C)NC(=O)N(CC(=O)Nc3ccc4c(c3)OCO4)C2=O)cc1 (configuration not stated)	36	-2.1	82*	0.6	0.2
COc1ccc(Br)c(C(=O)Nn2c(C)nc3ccccc3c2=O)c1	-11	1.4	54*	1.1	0.5
COC(=O)/C(=C\Nc1ccccc1N)c1ncc(C(F)(F)F)cc1Cl	32	0.73	8	0.7	0.9

Compound activity (PubChem BioAssay)
